Test systems include S6K1; SBK1; SGK2; SGK3; SGK; SIK2; SIK; SLK; SNRK; SRC.
What all share (conditions): concentration: 1 μM, replicates: in singlicate; n = 1
The test system of test [1] is RPS6KA5(Kin.Dom.2-C-terminal).
Test [2] concerns T1, RSK1(Kin.Dom.1-N-terminal).
T1 construct: gene RPS6KA1

Test [3] relates to T2, RSK1(Kin.Dom.2-C-terminal).
T2 construct: gene RPS6KA1

The subject of test [4] is T3, RSK2(Kin.Dom.1-N-terminal).
T3 construct: gene RPS6KA3

Test [5] has as its system T4, RSK2(Kin.Dom.2-C-terminal).
T4 construct: gene RPS6KA3

In test [6] the test system is T5, RSK3(Kin.Dom.1-N-terminal).
T5 construct: gene RPS6KA2

Test [7] deals with T6, RSK3(Kin.Dom.2-C-terminal).
T6 construct: gene RPS6KA2

The subject of test [8] is T7, RSK4(Kin.Dom.1-N-terminal).
T7 construct: gene RPS6KA6

Test [9] relates to T8, RSK4(Kin.Dom.2-C-terminal).
T8 construct: gene RPS6KA6

The next test deals with T9, SNARK.
T9 construct: gene NUAK2
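Note: KINOMEscan kinase panel screen.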

On to `CC(C)(C)c1ccc(-n2cnc3c(N)ncnc32)cc1` [SKF-97263], for which the “%Inh” value in [1] amounted to 0%; in [2], 0%; in [3], 16%; in test [4], 0%; in test [5], 28%; in test [6], 8%. The “%Inh” value in test [7] is on record as 0%; in [8] it was 15%; in test [9], 0%; in the test with S6K1 it was 10%; in the test on SBK1 it was 11%; in the test on SGK2, 0%. In addition, the “%Inh” value came to 15% in the test with SGK3; 2% in the test with SGK; 7% in the test with SIK2; 0% in the test with SIK; 13% with SLK; 18% in the test with SNARK. Further, the “%Inh” value in the test on SNRK is listed as 0%; in the test on SRC, 1%.

Turning to `O=c1cc(N2CCOCC2)nc2n(Cc3cccc(Cl)c3)ccn12` [GSK2296823], the “%Inh” value was found to be 7% in test [1]; 10% in test [2]; 0% in test [3]; 21% in [4]; 27% in test [5]; 0% in [6]. Also, the “%Inh” value worked out at 0% in test [7]; 0% in test [8]; 19% in test [9]; 0% in the test with S6K1; 32% in the test with SBK1; 0% with SGK2. Besides, the “%Inh” value in the test with SGK3 amounted to 13%; in the test with SGK it was 0%; in the test with SIK2, 9%; in the test on SIK, 0%; with SLK, 0%; in the test with SNARK, 0%. Further, the “%Inh” value in the test on SNRK is 5%; in the test with SRC, 2%.

`COc1ccc(NC(=O)c2ccc(-c3cc(-c4nnc(C)o4)ccc3C)cc2)cc1` [GW595885]: the “%Inh” value in test [1] was 0%; in test [2], 17%; in test [3], 0%; in [4] it was 0%; in [5] it was 0%; in [6] it was 0%. Besides, the “%Inh” value in test [7] is on record as 0%; in test [8], 0%; in test [9] it was 5%; in the test with S6K1, 4%; in the test with SBK1, 26%; in the test with SGK2, 2%. Further, the “%Inh” value in the test with SGK3 came out at 0%; in the test with SGK, 1%; in the test with SIK2 it was 0%; with SIK, 0%; in the test on SLK, 10%; in the test on SNARK, 0%. Moreover, the “%Inh” value in the test with SNRK and in the test on SRC was 0% each time.

For `O=C(c1ccc(-c2cc(-c3c[nH]nc3-c3ccccn3)ccn2)cc1)N1CCCC1` [GW792479], the “%Inh” value worked out at 11% in test [1]; 4% in test [2]; 0% in [3]; 14% in [4]; 39% in test [5]; 0% in [6]. The “%Inh” value is 12% in [7]; 0% in [8]; 19% in [9]; 7% with S6K1; 0% in the test with SBK1; 8% in the test on SGK2. Moreover, the “%Inh” value in the test on SGK3 is 0%; with SGK, 0%; with SIK2, 12%; in the test on SIK, 19%; in the test with SLK it was 3%; with SNARK, 0%. In addition, the “%Inh” value is reported as 0% in the test on SNRK and 17% with SRC.

Regarding `Nc1n[nH]c2nnc(-c3ccccc3)cc12` [SB-517389], the “%Inh” value in test [1] stood at 2%; in test [2] it was 28%; in [3] it was 9%; in test [4] it was 0%; in test [5] it was 76%; in [6], 4%. Further, the “%Inh” value in test [7] is 24%; in test [8], 0%; in test [9], 25%; in the test on S6K1 it was 25%; with SBK1, 10%; in the test on SGK2 it was 0%. Besides, the “%Inh” value in the test with SGK3 is given as 19%; with SGK it was 0%; in the test with SIK2, 0%; with SIK, 0%; in the test on SLK, 0%; in the test with SNARK, 0%. The “%Inh” value is 2% in the test on SNRK and 0% in the test with SRC.

For `Clc1cccc(-c2nc(Nc3ccncc3)c3ccccc3n2)c1` [GW873004], the “%Inh” value in [1] is reported as 16%; in test [2], 0%; in [3], 10%; in [4] it was 49%; in test [5], 40%; in [6] it was 0%. The “%Inh” value came to 2% in [7]; 0% in test [8]; 24% in test [9]; 0% in the test on S6K1; 0% in the test with SBK1; 11% in the test on SGK2. The “%Inh” value amounted to 0% in the test on SGK3; 6% in the test with SGK; 0% with SIK2; 63% in the test on SIK; 43% in the test on SLK; 0% in the test on SNARK. Moreover, the “%Inh” value in the test with SNRK and with SRC was 0% in each case.

Turning to `O=C(Nc1n[nH]c2nc(-c3ccco3)c(Br)cc12)c1ccc(CN2CCCC2)cc1.O=C(O)[C@H](O)[C@@H](O)C(=O)O` [SB-742352], the “%Inh” value in [1] came to 0%; in test [2], 5%; in test [3], 0%; in [4], 3%; in test [5] it was 0%; in [6], 0%. In addition, the “%Inh” value in test [7] was 0%; in test [8], 13%; in test [9], 0%; in the test on S6K1, 11%; with SBK1 it was 12%; in the test on SGK2 it was 1%. For the same molecule, the “%Inh” value in the test on SGK3 was found to be 0%; with SGK it was 17%; in the test with SIK2, 3%; with SIK, 0%; in the test with SLK, 25%; in the test with SNARK it was 0%. Also, the “%Inh” value in the test with SNRK amounted to 0%; with SRC it was 22%.

As for `Clc1ccc(-c2cc(-c3c[nH]nc3-c3ccccn3)ccn2)cc1` [GW681251], the “%Inh” value was 0% in test [1]; 6% in [2]; 13% in test [3]; 0% in test [4]; 21% in test [5]; 0% in test [6]. Besides, the “%Inh” value in test [7] turned out to be 0%; in test [8], 0%; in test [9], 44%; in the test with S6K1, 0%; in the test on SBK1 it was 4%; in the test with SGK2, 0%. Moreover, the “%Inh” value was 6% in the test on SGK3; 0% with SGK; 0% with SIK2; 0% in the test with SIK; 10% with SLK; 0% in the test on SNARK. Moreover, the “%Inh” value with SNRK and with SRC was 0% throughout.

Regarding `CCC(CC)(CC)n1cnc2c(N)ncnc21` [SKF-97620], the “%Inh” value in [1] is recorded as 4%; in test [2], 0%; in test [3], 34%; in [4], 41%; in [5], 10%; in [6], 0%. In addition, the “%Inh” value was 22% in [7]; 40% in test [8]; 2% in test [9]; 16% in the test on S6K1; 51% in the test with SBK1; 3% with SGK2. Also, the “%Inh” value in the test with SGK3 came out at 15%; in the test on SGK it was 0%; in the test with SIK2 it was 1%; in the test with SIK, 0%; with SLK, 24%; in the test on SNARK, 28%. The “%Inh” value in the test on SNRK was found to be 30%; in the test on SRC, 0%.

(Values after PMC5540273 (PLoS ONE, 2017).)
